Experimental data published in PubChem BioAssay AID1159580 (chemical genetic matrix, 2015).
Values joined by “and” are separate entries in the source; they are usually repeats but may differ in a detail not shown here. Identical values can stand only once. About 2,000 (36%) of roughly 5,500 compounds were called active. Inconclusive results (about 18%) are left out. No stated cut-off is given here; in the data, active means normalized growth mostly below about 0.91 (no sharp cut-off); inconclusive means no clear call, values can overlap the other calls; inactive means mostly above about 0.92. This is one part of the list.

Test: chemical genetic growth profiling, strain panel (AID 1159580);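 further: tested at 20 µM; growth read once vehicle control cultures reached saturation at 30 °C; 1 = growth at the plate median or of vehicle wells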
Settings: S. cerevisiae deletion strains, growth OD

Measured: normalized growth

Cn1cnc([N+](=O)[O-])c1Sc1ncnc2nc[nH]c12
inactive: locus YAL021C, strain ccr4, stronger effect = lower value 1.03 | locus YAL026C, strain drs2, stronger effect = lower value 1.04 | locus YAL030W, strain snc1, stronger effect = lower value 1.02 | locus YAL040C, strain CLN3, stronger effect = lower value 1.01 | locus YBL061C, strain skt5, stronger effect = lower value 1.03 | locus YBR009C, strain hhf1, stronger effect = lower value 1.01 | locus YBR021W, strain FUR4, stronger effect = lower value 1.02 | locus YBR023C, strain chs3, stronger effect = lower value 1.02 | locus YBR171W, strain sec66, stronger effect = lower value 1.02 | locus YBR229C, strain ROT2, stronger effect = lower value 1.01 | locus YBR231C, strain swc5, stronger effect = lower value 1.01 | locus YBR279W, strain paf1, stronger effect = lower value 1.01 | locus YCL011C, strain gbp2, stronger effect = lower value 1.01 | locus YCL016C, strain dcc1, stronger effect = lower value 1.04 | locus YCL029C, strain bik1, stronger effect = lower value 0.997 | locus YCL069W, strain vba3, stronger effect = lower value 1.02 | locus YCR088W, strain abp1, stronger effect = lower value 1.02 | locus YDL005C, strain med2, stronger effect = lower value 1.01 | locus YDL035C, strain GPR1, stronger effect = lower value 1.03 | locus YDL040C, strain nat1, stronger effect = lower value 1.02 | locus YDL074C, strain BRE1, stronger effect = lower value 1.01 | locus YDL101C, strain DUN1, stronger effect = lower value 1.01 | locus YDL134C, strain PPH21, stronger effect = lower value 1.02 | locus YDL185W, strain tfp1, stronger effect = lower value 1 | locus YDL192W, strain arf1, stronger effect = lower value 0.994 | locus YDR001C, strain nth1, stronger effect = lower value 1.02 | locus YDR069C, strain doa4, stronger effect = lower value 1.02 | locus YDR101C, strain arx1, stronger effect = lower value 0.999 | locus YDR137W, strain rgp1, stronger effect = lower value 1.02 | locus YDR150W, strain NUM1, stronger effect = lower value 0.999 | locus YDR159W, strain sac3, stronger effect = lower value 1 | locus YDR162C, strain NBP2, stronger effect = lower value 1.03 | locus YDR195W, strain ref2 0.996 | locus YDR297W, strain sur2, stronger effect = lower value 1.03 | locus YDR318W, strain mcm21, stronger effect = lower value 0.996 | locus YDR334W, strain swr1, stronger effect = lower value 1.03 | locus YDR335W, strain msn5, stronger effect = lower value 1.01 | locus YDR363W, strain ESC2, stronger effect = lower value 1.01 | locus YDR388W, stronger effect = lower value 0.985 | locus YDR392W, strain spt3, stronger effect = lower value 1.04 | locus YDR502C, strain sam2, stronger effect = lower value 0.985 | locus YEL003W, strain gim4, stronger effect = lower value 1.03 | locus YEL037C, strain rad23, stronger effect = lower value 1.01 | locus YEL061C, strain CIN8 (second series), stronger effect = lower value 1.03 | locus YEL061C, strain CIN8, stronger effect = lower value 1.01 | locus YER002W, strain NOP16, stronger effect = lower value 0.995 | locus YER015W, strain faa2, stronger effect = lower value 1.02 | locus YER016W, strain bim1, stronger effect = lower value 1.01 | locus YER110C, stronger effect = lower value 0.989 | locus YER111C, strain swi4, stronger effect = lower value 1.03 | locus YER155C, strain BEM2 (second series), stronger effect = lower value 0.996 | locus YER155C, strain BEM2, stronger effect = lower value 1.01 | locus YER167W, strain BCK2, stronger effect = lower value 1.02 | locus YFR010W, strain ubp6, stronger effect = lower value 1 | locus YGL078C, strain dbp3, stronger effect = lower value 0.988 | locus YGL086W, strain mad1, stronger effect = lower value 0.991 | locus YGL167C, strain pmr1, stronger effect = lower value 1.02 | locus YGL173C, strain kem1, stronger effect = lower value 1.02 | locus YGL227W, strain vid30, stronger effect = lower value 1 | locus YGL240W, strain doc1, stronger effect = lower value 1.04 | locus YGL248W, strain PDE1, stronger effect = lower value 1.01 | locus YGL253W, strain hxk2, stronger effect = lower value 1.03 | locus YGR078C, strain PAC10, stronger effect = lower value 1.01 | locus YGR135W, strain pre9, stronger effect = lower value 0.991 | locus YGR229C, strain SMI1, stronger effect = lower value 1.03 | locus YGR252W, strain gcn5, stronger effect = lower value 0.974 | locus YHR013C, strain ard1, stronger effect = lower value 1.02 | locus YHR027C, strain rpn1, stronger effect = lower value 1.03 | locus YHR030C, strain SLT2, stronger effect = lower value 1.02 and 1.08 | locus YHR079C, strain IRE1 (second series), stronger effect = lower value 0.995 | locus YHR079C, strain IRE1, stronger effect = lower value 1.05 | locus YHR094C, strain hxt1, stronger effect = lower value 0.994 | locus YHR129C, strain ARP1, stronger effect = lower value 1.01 | locus YHR142W, strain chs7, stronger effect = lower value 1.06 | locus YHR200W, strain rpn10, stronger effect = lower value 0.994 | locus YIL066C, strain RNR3, stronger effect = lower value 1.03 | locus YIL073C, strain SPO22, stronger effect = lower value 1.02 | locus YIL125W, strain kgd1, stronger effect = lower value 0.991 | locus YIR030C, strain dcg1, stronger effect = lower value 0.992 | locus YJL092W, strain hpr5, stronger effect = lower value 1.02 | locus YJL095W, strain BCK1 (second series), stronger effect = lower value 1 | locus YJL095W, strain BCK1, stronger effect = lower value 0.988 and 1.05 | locus YJL115W, strain asf1, stronger effect = lower value 1.05 | locus YJL129C, strain trk1, stronger effect = lower value 1.03 | locus YJL134W, strain LCB3, stronger effect = lower value 1.01 | locus YJL154C, strain vps35, stronger effect = lower value 1.02 | locus YJL164C, strain tpk1, stronger effect = lower value 1.04 | locus YJL166W, strain qcr8, stronger effect = lower value 1.02 | locus YJL168C, strain set2, stronger effect = lower value 0.993 | locus YJL187C, strain SWE1 (second series), stronger effect = lower value 0.997 | locus YJR043C, strain POL32, stronger effect = lower value 1.04 | locus YJR066W, strain TOR1, stronger effect = lower value 0.998 | locus YJR075W, strain HOC1, stronger effect = lower value 1.01 and 0.99
